Screens from PubChem BioAssay.
Shown are actives, neighbours in structure and some others; about 2.4% of the full set was active somewhere.
D2 ag-1: activates the human D2 dopamine receptor. HEK293 T-REx D2 cells, calcium flux agonist mode. activation, % at 2 µM. 340,000 tested, 0.53% active. AID 485358;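 active = activation over 3 SD above normal in the single-dose calcium agonist read, cut at about 30% in these data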; also: 0% is about no effect
Target sequence (P14416 whole entry, looked up): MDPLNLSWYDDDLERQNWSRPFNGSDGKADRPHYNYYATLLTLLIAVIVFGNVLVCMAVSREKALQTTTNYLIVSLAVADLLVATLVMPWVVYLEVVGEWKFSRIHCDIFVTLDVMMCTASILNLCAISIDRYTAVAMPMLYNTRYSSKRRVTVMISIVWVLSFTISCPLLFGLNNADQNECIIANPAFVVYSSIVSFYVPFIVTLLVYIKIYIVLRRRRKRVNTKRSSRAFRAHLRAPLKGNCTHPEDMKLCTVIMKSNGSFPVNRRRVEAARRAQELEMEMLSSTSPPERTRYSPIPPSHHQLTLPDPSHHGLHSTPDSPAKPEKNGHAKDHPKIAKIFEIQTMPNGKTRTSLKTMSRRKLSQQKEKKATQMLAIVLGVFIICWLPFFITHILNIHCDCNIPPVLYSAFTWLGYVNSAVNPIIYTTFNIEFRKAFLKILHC
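Tetracycline-induced HEK293 Trex cells with D2 receptor force-coupled to calcium signaling, plated overnight at 30 C and loaded with no-wash calcium dye. Calcium flux read kinetically for 180 s after compound addition; responses flag agonists.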
D2 antagonist: D2 dopamine receptor (human) antagonism. HEK293 TREx D2 cells, calcium flux, dopamine EC80. 340,000 tested, 2% active. inhibition, % at 10 µM. P14416; in the data active = inhibition above about 30%; inactive = below that, where a call was filed; also: 0% is about no effect
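Cells plated overnight at 30 C with tetracycline; no-wash calcium dye, 30–90 min RT; 10 s baseline; compound pinned; 180 s read; EC80 dopamine added; another 180 s read.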
D2 ag-2: human D2 receptor agonism in beta-arrestin assay; P14416; DiscoveRx PathHunter D2 beta-arrestin, luminescence, 90 min; 100% = 57 uM dopamine signal; activation, % (no concentration beside the values); 360,000 tested, 0.084% active; AID 624465; in the data active = activation above about 40%; inconclusive = between about 15% and that limit
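DiscoveRx PathHunter D2 beta-arrestin cells (2,100/well) attached overnight, then compound-stimulated 90 min at 37 C in HBSS/10 mM HEPES/0.1% Tween-20 buffer; beta-galactosidase complementation read by luminescence after 1 h at ambient temperature. Dopamine 57 uM final (EC100) as control.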
D2 PAM-1: positive allosteric modulators of human D2 dopamine receptor. P14416. HEK293 T-REx D2, calcium flux, EC20 dopamine potentiation. potentiation, % at 10 µM. 340,000 tested, 0.34% active;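 active = potentiation over 3 SD above the plate norm, cut at about 30% in these data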; also: 0% is about no effect
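Primary screen. Calcium kinetics in induced HEK293 T-REx D2 cells: compound pre-addition 180 s, EC20 dopamine, 180 s more.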
D2 PAM-2: human D2 receptor positive allosteric modulation. DiscoveRx D2 beta-arrestin cells, luminescence, 90 min; 100% = 57 uM dopamine signal. 360,000 tested, 0.23% active. P14416. potentiation, % (concentration not given with the values); in the data active = potentiation above about 50%; inconclusive = mostly about 30% to 49%
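PathHunter beta-arrestin assay in DiscoveRx D2 cells. Compounds were added with an EC20 of dopamine (50 nM final) for 90 min at 37 deg C. Luminescence was read 1 h after detection reagent, with 57 uM dopamine as the EC100 control.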
Active calls of the source: *; ? = inconclusive; / = no result given.

SMILES	D2 ag-1	D2 antagonist	D2 ag-2	D2 PAM-1	D2 PAM-2
CCn1c(CNC(=O)C23CC4CC(CC(C4)C2)C3)nnc1SCC(=O)Nc1nnc(C)s1	0	0	-1	43*	1
COc1ccc(COc2ccc(S(=O)(=O)N3CCCC3)cc2C(N)=O)cc1F	1	-14	-4	30*	-11
COc1ccccc1N(CC(O)Cn1ccnc1C)S(=O)(=O)c1ccc(C)cc1 (centres undefined)	0	67*	-3	-20	-7
O=C1/C(=C/c2cccc3ccccc23)CCCc2ccccc21	0	11	-6	59*	-8
CCC(=O)c1ccc(OCC(=O)NCCCN2CCOCC2)cc1	/	/	-5	/	3
COc1ccccc1N1CCN(CCCNC(=O)C2CCCN(c3ncnc4c3nc3n4CCCCC3)C2)CC1 (centres undefined)	0	76*	-5	5	-17
COc1cccc(CNC(=O)c2sc3nc4n(c(=O)c3c2C)CCC4)c1	1	/	/	3	/
Cc1nc(Nc2ccc(S(N)(=O)=O)cc2)oc1C	1	1	-3	49*	10
CCCCC(=O)Nc1nnc(S(=O)(=O)N(CC)c2ccc(OC)cc2)s1	0	9	6	-6	-2
COc1ccc2c(c1)c1c(c(=O)n(Cc3ccccc3)c(=O)n1Cc1ccc(C)cc1)n2C	1	/	/	-3	/
COC(=O)c1c(C(=O)OC)c2cc(C(=O)c3ccccc3)ccn2c1Cl	0	3	-3	47*	-13
Cc1c(C(Nc2ccccn2)c2ccc(Cl)cc2)c(=O)n(-c2ccccc2)n1C (centres undefined)	0	0	1	26	7
CCN1C(=O)c2ccccc2S(=O)c2ccc(C(=O)N3CCCCCC3)cc21 (centres undefined)	0	32*	-1	-3	-3
CCOc1ccccc1N1CCN(CC(=O)NC(C)c2ccccc2)CC1 (centres undefined)	0	100*	3	-20	-23
COc1ccc(Cn2c(CCC(=O)NCc3ccc(Cl)cc3)nc3cccnc32)cc1	0	/	/	12	/
CCOc1ccc(NC(=O)CCC(=O)NNS(=O)(=O)c2ccccc2[N+](=O)[O-])cc1	105*	11	3	4	-1
COc1ccc(NC(=O)CCc2c(C)nc3c(c2C)c(=O)n(C)c(=O)n3C)c(OC)c1	0	/	/	-4	/
COc1ccc(CCNC(=O)c2ccc3nc(-c4ccco4)c(-c4ccco4)nc3c2)cc1OC	6	-6	9	10	61*
COc1ccc(/C=C/c2nnc(NC(C)=O)s2)cc1	2	3	-3	8	-6
COc1ccc(NC(=O)Cn2nc(C)c3c(C)n(-c4ccccc4)nc3c2=O)cc1OC	0	/	/	-3	/
Cc1nonc1NC(=O)CSc1nc(C2CCCCC2)nc2ccccc12	-1	54*	-4	2	-14
Cc1ccc(S(=O)(=O)c2cnc(SCC(=O)Nc3cccc(Cl)c3)nc2N)cc1C	-1	/	/	11	/
CCOC(=O)C1CCCN(CC(O)COc2ccccc2C(C)=O)C1 (centres undefined)	-1	-9	-1	-22	-14
CC(=O)c1c(C)[nH]c(C(=O)OCCCCN2C(=O)c3ccccc3C2=O)c1C	-1	48*	-2	4	9
Oc1ccc(C(=S)N2CCCCCC2)cc1	0	37*	0	-3	1
SMILES	D2 ag-1	D2 antagonist	D2 ag-2	D2 PAM-1	D2 PAM-2
NC1=NC2(CCCC2)n2c(nc3ccccc32)N1	0	2	-3	1	-9
CC1CCCN(S(=O)(=O)c2ccc(S(=O)(=O)N3CCC4(CC3)OCCO4)cc2)C1 (centres undefined)	0	40*	-4	0	-13
Cc1nc2ccccc2n1CC(O)COC1CCCCC1 (centres undefined)	0	32*	1	-13	3
CCC(=O)N1CCc2cc(S(=O)(=O)CCC(=O)Nc3ccc(C(C)=O)cc3)ccc21	-1	2	2	7	1
COc1ccc(OCC(=O)Nc2ccc3c(c2)nc(CCN2CCN(c4ccccn4)CC2)n3C)cc1	/	/	7	/	-18
Cc1noc(/C=C/N(C)C)c1S(=O)(=O)N1CCC(C(=O)NC(C)(C)C)CC1	-1	31*	0	-4	0
CCOc1ccc(CCNC(=O)c2cn(CC)c3ccc(S(=O)(=O)N4CCCCCC4)cc3c2=O)cc1OCC	-1	/	/	3	/
CCN(CC)S(=O)(=O)c1ccc(NC(=O)c2c(C)oc3ncnc(N4CCOCC4)c23)cc1	-1	/	/	3	/
Nc1c(C(=O)C2CC2)sc2nc(-c3cccs3)cc(C(F)(F)F)c12	36*	4	-6	-8	-13
COc1cc(OC)c(NC(=O)c2c(C)oc3nc(C)nc(N4CCOCC4)c23)cc1Cl	0	/	/	-7	/
Cc1ccc(NS(=O)(=O)c2ccc3[nH]c4c(c3c2)CCCCCC4)cc1	1	/	/	6	/
O=C(COC(=O)C1CCN(c2ccc(C(F)(F)F)cn2)CC1)NCc1cccc(Cl)c1	2	34*	-7	4	-30
COc1ccc2c(c1)-c1nc(/N=C/c3ccc(O)cc3)sc1CC2	-1	45*	3	-6	-15
CCOC(=O)C1CCCN(S(=O)(=O)c2ccc(S(N)(=O)=O)cc2)C1 (centres undefined)	1	-11	5	51*	0
CC(C)(O)[C@@H]1CC(=O)[C@]2(C)[C@H](CC[C@@]3(C)[C@H](c4ccoc4)OC(=O)[C@H]4O[C@]432)[C@@]1(C)/C=C\C(=O)O	-1	5	-1	-2	-5
Cc1noc(C)c1COC(=O)CCOc1ccccc1	0	-10	-3	-4	-7
CC12CCC3C(CCC4CC(O)CCC43C)C1CC(O)C2 (centres undefined)	/	/	-2	/	2
O=C(NC(=S)Nc1ccc(Cl)c(C(=O)O)c1)c1cccc(COc2ccccc2)c1	-1	-1	-2	-8	-14
CCOC(=O)c1cnc(-n2nc(C)cc2C)nc1NCCc1ccccc1	0	34*	-4	-1	-8
CCOc1ccccc1NC(=O)Nc1ccc2c(c1)OCO2	0	-4	-5	-10	-26
O=c1cc(-c2ccco2)nc(SCc2cccc(Cl)c2)[nH]1	0	-1	5	0	54*
Cc1cc2nc(N)sc2cc1C	-1	34*	0	9	-8
CC(C)c1c(C(=O)N/N=C/c2ccc3c(c2)OCO3)nnn1-c1nonc1N	0	10	2	10	-3
Cc1cccc(NC(=O)C(=O)c2cc(C)n(-c3ccccc3)c2C)c1C	1	/	/	-5	/
COc1ccc(OC)c(NC2=C(c3ccccc3)C(=O)c3ccccc32)c1	-4	/	/	-6	/
COc1ccccc1N1CCN(CC(=O)Nc2cc(F)ccc2C)CC1	0	86*	-1	-23	-32
